Bioassay records: PubChem, National Center for Advancing Translational Sciences (NCATS)
GLP1R ag – qHTS of GLP-1 Receptor Agonists. Glucagon-like peptide 1 receptor (Homo sapiens), P43220. HEK293 GLP-1R CRE-luciferase, luminescence, 4-6 h; cells express a hypersensitive GLP-1R form. Potency, µM (series often up to 45.6 µM), inactives show at the top dose activation, actives largely listed as activators. hit rate 0.007% among 380,000; note: % of control where 0% means no effect
Target sequence (P43220 whole entry, looked up): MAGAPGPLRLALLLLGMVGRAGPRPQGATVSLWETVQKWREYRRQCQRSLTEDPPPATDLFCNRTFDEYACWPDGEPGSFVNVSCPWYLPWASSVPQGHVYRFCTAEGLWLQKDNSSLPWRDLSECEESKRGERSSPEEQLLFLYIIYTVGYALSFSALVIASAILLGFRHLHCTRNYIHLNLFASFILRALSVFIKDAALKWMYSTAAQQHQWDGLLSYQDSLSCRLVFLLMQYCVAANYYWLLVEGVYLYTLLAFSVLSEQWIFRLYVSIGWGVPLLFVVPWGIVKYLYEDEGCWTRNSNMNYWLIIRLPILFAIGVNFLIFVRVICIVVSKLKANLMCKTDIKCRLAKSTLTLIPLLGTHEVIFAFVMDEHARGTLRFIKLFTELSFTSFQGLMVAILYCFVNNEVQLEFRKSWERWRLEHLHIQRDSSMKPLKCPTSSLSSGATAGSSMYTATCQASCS
Glioma ERSR ind – qHTS for Inducers of the Endoplasmic Reticulum Stress Response (ERSR) in Human Glioma: qHTS | hit rate 0.02% among 420,000 | Potency, µM, without a hit: at the top dose activation, actives largely listed as activators | AID 602332, 2012 | U87-MG GRP78 promoter luciferase reporter, 16 h; note: series mostly up to about 76 µM; % of control where 0% means no effect; nearly all actives have a fitted effect of over 35% in size
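ERSR induction read as luciferase luminescence (Bright-Glo, 10 min at room temperature) in stably transfected human U87-MG glioma cells exposed to compounds for 16 h, using GRP78 as sensor.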
12-LOX inh – Primary qHTS assay for inhibitors of human arachidonate 12S-lipoxygenase (ALOX12): Round 2; Polyunsaturated fatty acid lipoxygenase ALOX12 (Homo sapiens), P18054; purified 12hLO, xylenol orange hydroperoxide absorbance; Potency, µM (doses to about 108 µM), inactives show at the top dose activity change, negative = inhibition, hits mostly inhibitors; hit rate 1.1% among 580,000; AID 1671190, 2021; note: % is set by controls: 0 for no effect and ±100 for the full control effect
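Hydroperoxide product was detected by ferrous iron/xylenol orange as the 573 to 405 nm absorbance ratio. Arachidonic acid at 40 uM (final) was turned over for 30 min at room temperature by 150 nM human 12hLO, pH 7.0 Hepes buffer, after 15 min compound preincubation.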
GLP1R inv ag – qHTS of GLP-1 Receptor Inverse Agonists (Inhibition Mode) | HEK293 GLP-1R CRE-luciferase, luminescence, 24 h; GLP-1R form is constitutively active | hit rate 1.6% among 410,000 | Potency, µM (titrated, usually from 38.3 µM), for the others: top-dose activity change, negative = inhibition, hits mostly inhibitors | Glucagon-like peptide 1 receptor (Homo sapiens), P43220; note: % is set by controls: 0 for no effect and ±100 for the full control effect; nearly all actives have a fitted effect of over 55% in size
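Seeding at 200 cells/uL, 12 h culture, 24 hr compound treatment, then luciferase reagent and a luminescence read; cells are HEK293 stably expressing a constitutively active GLP-1R plus cAMP-responsive luciferase.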
PTHR1 ag – qHTS for PTHR1 Agonists: Primary Screen; HEK293 GP2 PTHR1 cells, GloSensor cAMP luminescence, 1 h; AID 743266, 2014; Potency, µM (top dose mostly 115 µM), for the others: at the top dose activation, actives largely listed as activators; Parathyroid hormone/parathyroid hormone-related peptide receptor (Homo sapiens), Q03431; hit rate 0.075% among 410,000; note: nearly all actives have a fitted effect of over 55% in size
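HEK-293-derived GP2 cells expressing PTHR1 and a GloSensor cAMP reporter, 3,000/well, plated overnight, given luciferin plus IBMX (each 0.5 mM as added) for 1 h at 37 °C, then compound for 1 h at 37 °C. Luminescence was read after 15 min at room temperature.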
GLS inh – qHTS for Inhibitors of Glutaminase (GLS). Glutaminase kidney isoform, mitochondrial (Homo sapiens), O94925. GLS enzymatic activity, qHTS titration. Potency, µM (top dose mostly 45.5 µM), for the others: at the highest dose activity change, negative = inhibition, hits mostly inhibitors. hit rate 0.21% among 410,000; note: % is set by controls: 0 for no effect and ±100 for the full control effect
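Compounds were pin-transferred onto hKGA, after which L-glutamine (1 mM solution) and a detection mix of glutamate oxidase, HRP and Amplex Red were added. Initial and 30 min RT fluorescence reads were collected.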
The depositor's hits bear a star; i = inactive; ? = inconclusive; . = not tested or not shown; ! = a repeat was not active; [ ] = dose if it differs, or a comment. Sampled rows, rich in hits. Any-hit rate of the full collection: about 2.3%. Calls come from the whole dose curve; as a rule, active = well fitted curve in the direction sought with a large enough effect; inconclusive = small, poorly fitted or top-dose-only effect, or another doubt; inactive = no such curve, though single readings can be large; an effect the other way counts as inactive or inconclusive. Potency is the fitted concentration of half-maximal effect.

SMILES	GLP1R ag	Glioma ERSR ind	12-LOX inh	GLP1R inv ag	PTHR1 ag	GLS inh
CC(C)CCNC(=O)c1ccc2c(c1)nc1n2CCCCC1	.	-11%	-7%	6.3µM*	-28%	2%
NC(=S)N/N=C\c1c(OCc2ccccc2Cl)ccc2ccccc12	14%	-2%	22µM*	?	-16%	22%
O=C(/C=C1\NC2(CCCC2)Cc2ccccc21)C(=O)N/N=C/c1ccc(O)c(O)c1	0%	-7%	35µM*	?	-92%	?
COc1ccc(-n2c(=O)c(CCc3ccccc3)nc3cnc(N4CCN(C)CC4)nc32)cc1	.	-6%	13µM*	.	.	.
N#CCCn1cc(C(=O)Nc2ccc(F)cc2)c(-c2cccs2)n1	.	.	-11%	.	.	.
CCCCN(Cc1ccccc1)c1ccc(NS(=O)(=O)c2ccc(C(C)(C)C)cc2)cc1C(=O)O	.	.	14µM*	.	.	.
C1=CCN(c2nc(N3CCOCC3)nc(N3CCCc4ccccc43)n2)CC1	7%	-5%	-12%	11µM*	-12%	-6%
Cc1cc(C)c(C(=O)COC(=O)/C=C/c2cccs2)cc1C	.	.	-3%	.	.	.
CCCOc1ccc(C2C(C(=O)c3cc4ccccc4o3)=C(O)C(=O)N2c2cc(C)on2)cc1 (configuration not stated)	0%	5%	?	-9%	-17%	6%
CCCC(=O)OCC(=O)NCc1ccc(Cl)cc1	1%	-3%	-4%	-2%	i	-3%
CCOC(=O)c1ccc(Nc2nc3nonc3nc2Nc2cccc(C)c2C)cc1	.	2%	-14%	2.8µM*	-35%	-3%
O=C(Nc1ccc([N+](=O)[O-])cc1)Nc1ccc(OC(F)F)c(Cl)c1	-8%	-13%	-12%	3.5µM*	-41%	19%
Cc1ccc(C)c(-c2nc(NC(=O)c3cc(C)on3)sc2C)c1	.	.	23%	.	.	.
S=C(NCCc1ccccc1)N/N=C/c1cccc(Cl)c1Cl	17%	-5%	50µM*	?	i	8%
Cc1ccc(C)c(-n2ccnc2SCC(=O)Nc2ncc(C)s2)c1	.	.	-19%	.	.	.
COc1cc(/C=N/N=C(N)N)ccc1OCc1ccc(Cl)cc1	-7%	-13%	?	?	-14%	9%
COc1ccccc1N1CC(C)(C)C(=O)N(C(=O)c2ccc(C)cc2)C1=S	-1%	25µM*	0%	?	-3%	?
Cc1ccccc1CNC(=O)Cn1ccc2c(C)nn(C)c2c1=O	.	.	3%	.	.	.
CCCCNC(=O)c1c(CSc2ccccc2)noc1C(=O)NCc1ccccc1	-2%	-5%	9%	10µM*	-21%	-1%
O=c1c2[nH]c3ccccc3c2ncn1CCC1=CCCCC1	-10%	?	-18%	46%	-8%	12%
O=C(NC(=S)Nc1ccc(S(=O)(=O)N2CCCCC2)cc1)c1ccccc1	-38%	-5%	13µM*	-15%	-21%	15%
CC1(C)Cc2sc3c(=O)n(CC(=O)c4ccc(Br)cc4)cnc3c2CO1	.	.	0%	.	.	.
CCc1ccc(OCC(O)Cn2c(NCCN(CC)CC)nc3c2c(=O)[nH]c(=O)n3C)cc1 (configuration not stated)	.	.	-6%	.	.	.
COc1ccccc1C(=O)N1CCC(c2nc3ccccc3o2)CC1	.	.	11%	.	.	.
Cc1c(Cc2ccccc2)c(=O)oc2c(O)c(O)ccc12	17%	0%	4µM*	?	i	?
SMILES	GLP1R ag	Glioma ERSR ind	12-LOX inh	GLP1R inv ag	PTHR1 ag	GLS inh
CSc1ccc(CCNC(=O)c2ccc(NC(=O)N3CCSc4nc(C)cc(C)c43)cc2)cc1	.	.	-19%	.	.	.
CN(C)c1cccc(C(=O)N2CCC(OCCOc3ccc(F)cc3)CC2)c1	.	.	63%	.	.	.
Cc1cc(N2CCN(C)CC2)nc2ccc(NC(=O)Nc3cccc(Cl)c3)cc12	.	-2%	?	10µM*	i	13%
CCN(Cc1ccc(OC)c(F)c1)C(=O)CCl	0%	-13%	-2%	3.2µM*	i	-3%
COc1ccc(C2CN=NC23CCCc2ccccc2C3=O)cc1 (configuration not stated)	-4%	3%	0%	0%	-23%	2%
CCCCc1oc2ccc(NS(C)(=O)=O)cc2c1C(=O)c1ccc(OCCCN(CCCC)CCCC)cc1	-1%	-11%	40µM*!	.	.	-3%
Cc1ccc(-c2onc(C)c2C)cc1S(=O)(=O)Nc1cccc(Cl)c1C	.	-4%	?	10µM*	-63%	4%
O=C(NC1CC1)c1ccc(NC(=O)c2cc(-c3ccco3)nc3ccccc23)cc1	.	.	10µM*	.	.	.
CCOc1cc(/C=C/C(=O)c2ccc(Cl)c(Cl)c2)ccc1O	.	.	6.3µM*	.	.	.
Oc1ccc2ccccc2c1CN(Cc1ccccc1)Cc1ccccc1	.	.	3.2µM*	.	.	.
O=C(Nc1nc(C23CC4CC(CC(C4)C2)C3)cs1)c1cc(-c2ccncc2)nc2ccccc12	.	.	-38%	.	.	.
Cc1cccc(OCC2(CNCc3ccc(F)cc3)C[C@@H](O)[C@@H](O)C2)n1 (some centres not stated)	.	.	-13%[176 µM]	.	.	.
COc1ccc(N2CSC3=C(C#N)C(c4cc(OC)ccc4OC)CC(=O)N3C2)c(OC)c1 (configuration not stated)	0%	-4%	.	1%	-19%	29%
CCCN1CCC(=O)N(CCSc2ccccc2)CC1	2%	-3%	-3%	3%	-15%	5%
COc1cccc(NC(=O)c2cc(-c3ccco3)nc3ccccc23)c1	13%	-4%	?	12%	-7%	0%
COc1ccc(-c2c(NC(=O)c3cc(OC)c(OC)c(OC)c3)oc3ccc(Cl)cc3c2=O)cc1	.	.	-17%	.	.	.
C[n+]1c2n(c3ccccc31)N=C(c1cc(C(C)(C)C)c(O)c(C(C)(C)C)c1)CS2	-1%	-12%	28µM*	?	-32%	-14%
CN(C)CCCNc1oc(-c2ccc([N+](=O)[O-])cc2)nc1C#N	.	.	-3%	.	.	.
NNC(=O)c1ccc(OCC2CC(c3ccc(Cl)cc3)=NO2)cc1 (configuration not stated)	3%	?	43%	13µM*	-34%	?
CCCCN1CCc2nc(N3CCN(C)CC3)ncc2C1	.	-2%	?	-4%	?	11%
CCCCCN1C(C(=O)c2ccccc2)=C(NC(=O)c2ccc(OC)c(OC)c2)c2ccccc2S1(=O)=O	.	-4%	-13%	10µM*	-3%	-3%
